Measured values as given in the supplement of paper PMC11732987, “Enantioselective OTUD7B fragment discovery through chemoproteomics screening and high-throughput optimisation” (Communications Chemistry, 2025).

What was measured:
Experiment in all cases: log2 ratio of Biotin-Ahx-Ub-VS probe labelling (fragment/DMSO); higher = less target engagement (more negative = stronger competition), active = hit call of the paper (q ≤ 0.05, log2 ratio ≤ -1)
Conditions in all cases: compound concentration: 200 uM; treatment time: 3 h
OTUD6B = molecular target: T1, OTUD6B (UniProt Q8N6M0)
T1 sequence (whole entry): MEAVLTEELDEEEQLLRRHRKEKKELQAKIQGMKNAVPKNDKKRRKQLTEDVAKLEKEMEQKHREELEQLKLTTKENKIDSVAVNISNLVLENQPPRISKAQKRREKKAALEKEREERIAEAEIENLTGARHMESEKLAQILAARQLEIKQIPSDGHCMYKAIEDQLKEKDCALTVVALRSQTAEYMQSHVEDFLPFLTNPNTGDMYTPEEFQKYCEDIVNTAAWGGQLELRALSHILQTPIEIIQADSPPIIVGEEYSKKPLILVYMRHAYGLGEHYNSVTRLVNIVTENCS
Method in brief: (§1)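 HEK293T lysate, 495 µg per sample in Tris/CHAPS/IGEPAL buffer with protease inhibitors, was treated in triplicate with fragment at 200 µM or vehicle for 3 h and then with Biotin-Ahx-Ub-VS at 0.5 µM final for 1 h. Labelled DUBs were NeutrAvidin-enriched, digested with LysC and trypsin, and run by diaPASEF LC-MS/MS. Spectronaut label-free quantities were global-median-normalised, and values are average log2 fragment/vehicle ratios by unpaired t-test on proteins with ≥2 unique peptides.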

OTUD7B = molecular target: T2, OTUD7B (UniProt Q6GQQ9)
T2 sequence (whole entry): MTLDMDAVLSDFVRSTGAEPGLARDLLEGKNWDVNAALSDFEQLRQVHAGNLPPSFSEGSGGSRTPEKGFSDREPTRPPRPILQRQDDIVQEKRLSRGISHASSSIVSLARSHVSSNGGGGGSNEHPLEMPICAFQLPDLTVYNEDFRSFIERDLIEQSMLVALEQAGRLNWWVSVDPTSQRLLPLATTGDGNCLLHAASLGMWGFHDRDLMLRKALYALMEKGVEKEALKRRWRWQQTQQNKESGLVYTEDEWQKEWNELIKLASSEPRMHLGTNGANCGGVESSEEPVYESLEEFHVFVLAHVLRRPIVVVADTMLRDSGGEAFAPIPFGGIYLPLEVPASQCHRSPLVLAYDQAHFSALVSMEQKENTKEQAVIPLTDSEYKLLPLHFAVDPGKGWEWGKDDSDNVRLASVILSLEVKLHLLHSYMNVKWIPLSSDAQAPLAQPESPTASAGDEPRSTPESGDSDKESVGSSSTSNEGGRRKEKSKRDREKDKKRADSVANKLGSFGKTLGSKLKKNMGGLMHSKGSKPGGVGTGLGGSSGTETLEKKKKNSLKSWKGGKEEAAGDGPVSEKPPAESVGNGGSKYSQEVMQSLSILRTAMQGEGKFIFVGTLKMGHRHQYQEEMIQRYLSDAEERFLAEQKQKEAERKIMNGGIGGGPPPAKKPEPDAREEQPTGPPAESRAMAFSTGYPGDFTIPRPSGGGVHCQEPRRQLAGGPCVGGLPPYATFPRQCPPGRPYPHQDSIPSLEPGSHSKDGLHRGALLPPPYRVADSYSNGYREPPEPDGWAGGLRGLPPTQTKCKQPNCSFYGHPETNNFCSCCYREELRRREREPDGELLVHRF
Method in brief: as §1

PRPF8 = PRPF8 (UniProt Q6P2Q9)
Method in brief: as §1

PSMD7 = molecular target: T3, PSMD7 (UniProt P51665)
T3 sequence (whole entry): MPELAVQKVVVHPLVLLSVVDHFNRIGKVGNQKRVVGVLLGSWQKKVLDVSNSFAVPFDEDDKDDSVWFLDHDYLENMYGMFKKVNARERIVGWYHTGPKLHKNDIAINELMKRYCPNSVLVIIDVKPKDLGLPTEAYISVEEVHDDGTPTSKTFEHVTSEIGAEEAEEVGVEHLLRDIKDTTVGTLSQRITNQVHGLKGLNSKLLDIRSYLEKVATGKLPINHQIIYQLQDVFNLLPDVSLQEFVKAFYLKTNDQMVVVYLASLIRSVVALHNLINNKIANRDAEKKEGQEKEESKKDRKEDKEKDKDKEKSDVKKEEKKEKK
Method in brief: as §1

UCHL1 = UCHL1 (UniProt P09936)
Chain of UCHL1 (P09936 whole entry, looked up): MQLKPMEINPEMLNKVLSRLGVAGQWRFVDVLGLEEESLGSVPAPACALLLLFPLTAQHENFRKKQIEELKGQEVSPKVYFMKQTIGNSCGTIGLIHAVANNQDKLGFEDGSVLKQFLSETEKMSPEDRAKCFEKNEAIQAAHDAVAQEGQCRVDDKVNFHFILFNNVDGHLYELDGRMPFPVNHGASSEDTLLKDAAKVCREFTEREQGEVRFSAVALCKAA
Method in brief: as §1

UCHL3 = molecular target: T4, UCHL3 (UniProt P15374)
T4 sequence (whole entry): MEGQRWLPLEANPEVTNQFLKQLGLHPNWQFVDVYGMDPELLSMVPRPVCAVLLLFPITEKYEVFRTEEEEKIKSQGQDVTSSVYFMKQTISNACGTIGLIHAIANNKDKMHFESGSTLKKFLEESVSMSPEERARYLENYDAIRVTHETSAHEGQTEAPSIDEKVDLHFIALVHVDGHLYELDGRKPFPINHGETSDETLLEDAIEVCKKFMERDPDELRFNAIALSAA
Method in brief: as §1

UCHL5 = molecular target: T5, UCHL5 (UniProt Q9Y5K5)
T5 sequence (whole entry): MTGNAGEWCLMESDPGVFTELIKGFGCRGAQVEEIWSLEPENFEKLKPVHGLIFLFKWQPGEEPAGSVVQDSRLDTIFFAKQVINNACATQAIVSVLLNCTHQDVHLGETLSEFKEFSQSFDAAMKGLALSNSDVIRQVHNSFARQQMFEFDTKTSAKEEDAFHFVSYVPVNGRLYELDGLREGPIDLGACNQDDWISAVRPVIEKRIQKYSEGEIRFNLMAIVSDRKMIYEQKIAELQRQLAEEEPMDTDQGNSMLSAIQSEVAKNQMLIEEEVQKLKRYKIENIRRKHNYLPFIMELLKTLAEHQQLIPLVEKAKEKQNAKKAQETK
Method in brief: as §1

USP10 = USP10 (UniProt Q14694)
Chain of USP10 (Q14694 whole entry): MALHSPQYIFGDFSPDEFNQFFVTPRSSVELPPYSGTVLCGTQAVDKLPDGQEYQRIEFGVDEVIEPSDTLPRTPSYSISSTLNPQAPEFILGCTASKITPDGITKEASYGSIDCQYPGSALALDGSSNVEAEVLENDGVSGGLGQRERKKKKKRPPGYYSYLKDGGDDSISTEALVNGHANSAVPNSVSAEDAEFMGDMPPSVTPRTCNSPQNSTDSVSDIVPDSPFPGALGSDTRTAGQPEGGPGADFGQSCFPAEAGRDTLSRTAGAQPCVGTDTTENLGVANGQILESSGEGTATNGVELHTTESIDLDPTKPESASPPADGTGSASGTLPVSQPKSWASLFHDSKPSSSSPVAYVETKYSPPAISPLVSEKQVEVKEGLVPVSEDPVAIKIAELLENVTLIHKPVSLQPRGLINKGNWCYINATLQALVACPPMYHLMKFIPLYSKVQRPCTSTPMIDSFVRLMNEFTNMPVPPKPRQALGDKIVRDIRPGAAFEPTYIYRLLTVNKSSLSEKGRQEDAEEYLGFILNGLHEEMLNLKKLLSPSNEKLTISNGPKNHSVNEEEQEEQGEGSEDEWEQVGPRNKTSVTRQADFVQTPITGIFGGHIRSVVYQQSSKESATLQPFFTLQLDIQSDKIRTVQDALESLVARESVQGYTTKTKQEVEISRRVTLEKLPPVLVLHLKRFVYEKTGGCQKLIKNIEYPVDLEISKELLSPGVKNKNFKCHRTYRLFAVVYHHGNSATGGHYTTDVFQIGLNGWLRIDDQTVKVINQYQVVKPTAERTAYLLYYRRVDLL
Method in brief: as §1

USP15 = molecular target: T6, USP15 (UniProt Q9Y4E8)
T6 sequence (whole entry): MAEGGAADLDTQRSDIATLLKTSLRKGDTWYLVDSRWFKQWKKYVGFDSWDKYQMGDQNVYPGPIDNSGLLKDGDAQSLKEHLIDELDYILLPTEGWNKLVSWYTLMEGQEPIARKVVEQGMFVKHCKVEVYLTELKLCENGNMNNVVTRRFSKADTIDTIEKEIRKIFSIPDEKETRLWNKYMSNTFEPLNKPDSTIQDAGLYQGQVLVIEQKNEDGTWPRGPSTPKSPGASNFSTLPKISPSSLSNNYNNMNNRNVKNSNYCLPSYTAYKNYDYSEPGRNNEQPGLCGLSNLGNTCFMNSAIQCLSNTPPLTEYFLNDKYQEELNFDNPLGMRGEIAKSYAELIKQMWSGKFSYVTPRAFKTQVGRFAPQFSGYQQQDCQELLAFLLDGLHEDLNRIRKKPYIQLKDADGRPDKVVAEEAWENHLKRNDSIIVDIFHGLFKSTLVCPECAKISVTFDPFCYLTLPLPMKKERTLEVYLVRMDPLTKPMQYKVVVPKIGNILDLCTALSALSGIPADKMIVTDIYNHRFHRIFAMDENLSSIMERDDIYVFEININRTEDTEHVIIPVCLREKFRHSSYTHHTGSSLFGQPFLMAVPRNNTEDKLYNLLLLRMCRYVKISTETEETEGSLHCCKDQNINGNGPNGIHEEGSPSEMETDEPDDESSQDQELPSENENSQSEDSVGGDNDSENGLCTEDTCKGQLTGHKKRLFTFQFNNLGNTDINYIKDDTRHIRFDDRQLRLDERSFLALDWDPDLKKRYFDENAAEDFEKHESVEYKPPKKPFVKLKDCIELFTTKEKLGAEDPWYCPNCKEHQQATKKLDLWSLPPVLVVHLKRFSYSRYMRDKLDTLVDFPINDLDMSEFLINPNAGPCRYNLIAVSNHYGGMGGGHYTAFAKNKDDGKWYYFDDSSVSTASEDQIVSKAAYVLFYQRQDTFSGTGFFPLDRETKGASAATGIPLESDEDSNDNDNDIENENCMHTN
Method in brief: as §1

USP16 = USP16 (UniProt Q9Y5T5)
Chain of USP16 (Q9Y5T5 whole entry, looked up): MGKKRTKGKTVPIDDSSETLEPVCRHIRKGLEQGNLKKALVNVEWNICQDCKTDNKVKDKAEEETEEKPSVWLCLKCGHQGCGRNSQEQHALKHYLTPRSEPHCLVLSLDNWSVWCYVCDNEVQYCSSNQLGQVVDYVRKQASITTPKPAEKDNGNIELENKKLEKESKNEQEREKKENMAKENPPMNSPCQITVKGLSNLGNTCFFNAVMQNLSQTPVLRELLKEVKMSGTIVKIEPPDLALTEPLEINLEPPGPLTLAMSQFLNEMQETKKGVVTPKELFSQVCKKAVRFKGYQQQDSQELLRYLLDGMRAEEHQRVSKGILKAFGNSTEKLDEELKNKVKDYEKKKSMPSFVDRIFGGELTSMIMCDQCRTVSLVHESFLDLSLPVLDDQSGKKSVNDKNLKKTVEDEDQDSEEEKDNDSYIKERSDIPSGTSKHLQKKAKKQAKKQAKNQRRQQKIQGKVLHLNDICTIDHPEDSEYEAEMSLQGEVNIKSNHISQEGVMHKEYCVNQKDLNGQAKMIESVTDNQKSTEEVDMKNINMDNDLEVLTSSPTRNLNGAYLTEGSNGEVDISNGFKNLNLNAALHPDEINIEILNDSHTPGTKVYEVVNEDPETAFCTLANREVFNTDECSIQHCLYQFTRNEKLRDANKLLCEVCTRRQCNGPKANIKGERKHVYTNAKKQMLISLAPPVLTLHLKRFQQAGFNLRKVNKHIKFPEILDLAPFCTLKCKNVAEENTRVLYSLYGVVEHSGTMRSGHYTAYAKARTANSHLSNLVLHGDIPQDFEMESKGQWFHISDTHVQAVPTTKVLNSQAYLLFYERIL
Method in brief: as §1

Measured: log2 ratio of Biotin-Ahx-Ub-VS probe labelling

O=C(CCl)NCc1cccc(N2CCCC2=O)c1
active: USP16 -1
inactive: OTUD6B 0.058 | OTUD7B -0.585 | PRPF8 -0.0281 | PSMD7 -0.0566 | UCHL1 -0.979 | UCHL3 0.302 | UCHL5 -0.112 | USP10 0.0755 | USP15 0.049
